Source: PubChem BioAssay (NCI)
This is part of a sample that, as a whole, favours compounds with a hit. Of some 83,000 tested, about 20% had one in any assay.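 Cell lines were cultured in 96-well plates, exposed to a single compound concentration, and assessed for percent growth 48 hours later.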 A number with no mark means an inactive call. Activity calls are given as the source filed them. The calls were made as follows: active = growth percent below 10; inactive = the rest.

How the values were obtained:
Assay in all cases: NCI-60 one-dose screen, 48 h (100 = growth as untreated, 0 = no growth, -100 = all killed)
Details in all cases: 10 µM unless noted
[1] = tested on: DU-145 prostate
[2] = tested on: K-562 leukemia
[3] = tested on: MALME-3M melanoma
[4] = tested on: MDA-MB-231 breast
[5] = tested on: RXF 393 renal
[6] = tested on: SF-268 CNS
[7] = tested on: SF-295 CNS
[8] = tested on: SF-539 CNS
[9] = tested on: UACC-257 melanoma
[10] = tested on: M14 melanoma
[11] = tested on: HCT-15 colon
[12] = tested on: HT29 colon
[13] = tested on: SNB-75 CNS
[14] = tested on: SNB-19 CNS
[15] = tested on: U251 CNS
[16] = tested on: PC-3 prostate
[17] = tested on: SK-MEL-5 melanoma
[18] = tested on: UACC-62 melanoma
[19] = tested on: LOX IMVI melanoma
[20] = tested on: SK-MEL-28 melanoma

| SMILES | growth [1] | growth [2] | growth [3] | growth [4] | growth [5] | growth [6] | growth [7] | growth [8] | growth [9] | growth [10] | growth [11] | growth [12] | growth [13] | growth [14] | growth [15] | growth [16] | growth [17] | growth [18] | growth [19] | growth [20] |
| --- | --- | --- | --- | --- | --- | --- | --- | --- | --- | --- | --- | --- | --- | --- | --- | --- | --- | --- | --- | --- |
| COc1ccc2c(c1)C(C)Cc1c(Cl)ncnc1N2C (stereo not drawn) | 35.3% | 9.21% (active) | 41.4% | -45.3% (active) | -8.62% (active) | 10.5% | 15.2% | 28% | 13.6% | 12.1% | 4.94% (active) | -3.53% (active) | 2.7% (active) | 27.7% | 15.5% | 11.4% | -83.6% (active) | 0.755% (active) | -69.2% (active) | 14.8% |
| Cc1ccc(S(=O)(=O)n2cc(C(=O)C(=O)N3CCCCC3)c3ccccc32)cc1 | 97.1% | 69.9% | 84.8% | 75.2% | 113% | 78% | 60.4% | 90.6% | 101% | 89.4% | 79.9% | 88.3% | 73.8% | 97.7% | 91.3% | 52.1% | 47.3% | 49.5% | 71.9% | 172% |
| CN(C)Cc1ccc[nH]1 | 115% | 113% | 126% | 77.6% | 95.3% | 103% | 90.1% | 92.3% | 0.0923% (active) | 93.2% | 102% | 114% | 92.5% | 97.7% | 108% | 99.2% | 102% | 91.6% | 81.3% | 107% |
| NS(=O)(=O)c1ccc(CCN2C(=O)/C(=C\c3ccccc3)C=C2c2ccc(Cl)cc2)cc1 | 115% | 94.8% | 95.1% | 86.2% | 91% | 90.6% | 100% | 99.9% | 104% | 99% | 99.2% | 107% | 59.3% | 87% | 98.9% | 90% | 98.7% | 81.9% | 99.8% | 101% |
| CCOC(=O)C(c1ccccc1)N1C(=O)c2ccccc2C1=O (stereo not drawn) | 107% | 114% | 94.9% | 103% | 105% | 99.7% | 100% | 97.9% | 91.9% | 96.7% | 97.3% | 102% | 91.1% | 100% | 93.8% | 98.4% | 100% | 95% | 91.4% | 99.2% |
| C=CCc1nc2ccccc2s1 | 114% | 96.9% | 115% | 103% | 122% | 108% | 117% | 119% | 90.4% | 108% | 94.3% | 89.9% | 90.2% | 110% | 100% | 88.1% | 114% | 106% | 99.3% | 106% |
| O=c1[nH]cnc2c1ccn2C1OC(CO)C(O)C1O (stereo not drawn) | 18.4% | 65.4% | 81.3% | 45.3% | 43.1% | 76% | 69.2% | 80.4% | 86.2% | 55.9% | 45.5% | 65.9% | 74.6% | 78.3% | 81.2% | 36.3% | 83.1% | 73.3% | 27.8% | 91.2% |
| COc1ccc(OC)c(NC=O)c1 | 105% | 99.8% | 107% | 106% | 103% | 99.6% | 106% | 103% | 102% | 103% | 103% | 99.4% | 100% | 106% | 88.2% | 105% | 110% | 99.7% | 100% | 115% |
| Nc1nnc(CSc2nnc3n(Cc4ccccc4)c(=O)c4c5c(sc4n23)CCCC5)s1 | 110% | 64.1% | 116% | 76.5% | 93.2% | 41.2% | 276% | 105% | 98.5% | 104% | 90.4% | 102% | 98.7% | 100% | 93.2% | 90.6% | 105% | 82.1% | 86% | 122% |
| CN(C)C(=S)Sc1ccc([N+](=O)[O-])cc1[N+](=O)[O-] | 64.7% | 8.13% (active) | -4.06% (active) | 44.3% | -61.1% (active) | 52.8% | 90.3% | 52.1% | 41.4% | 8.95% (active) | 5.29% (active) | -16.6% (active) | 57.4% | 83.2% | 6.55% (active) | 28.1% | 17.2% | 33.5% | -4.79% (active) | 75.1% |
| COc1cc(C)cc2oc3oc(=N)c(C(=O)c4ccccc4)cc3c(=O)c12 | 111% | 97.5% | 91.8% | 98.2% | 108% | 94.4% | 106% | 96.4% | 111% | 99.7% | 103% | 108% | 86.2% | 99.4% | 107% | 103% | 96.8% | 93.5% | 95.6% | 98% |
| COc1cc2c(O)n(CCCN3CCOCC3)c3c4cnc5cccc(c(=O)c3c2cc1OC)c54 | 18% | 40.7% | 67.4% | 48.7% | 30.4% | 33.1% | 17.1% | 24.5% | 44% | 16.6% | 57.4% | 29.2% | 38.9% | 19.4% | 16.9% |  | 20.9% | 10.5% | 11.3% |  |
| COC(=O)[C@]12CCC(C)(C)C[C@H]1C1=CC[C@@H]3[C@@]4(C)C/C(=C/c5cccnc5)C(=O)C(C)(C)[C@@H]4CC[C@@]3(C)[C@]1(C)CC2 | 7.21% [100 µM] (active) | 5.39% [100 µM] (active) | -79.7% [100 µM] (active) | -55.7% [100 µM] (active) | -76.5% [100 µM] (active) | -5.3% [100 µM] (active) | -29.8% [100 µM] (active) | -76.6% [100 µM] (active) | -29.2% [100 µM] (active) | -49.8% [100 µM] (active) | 0.973% [100 µM] (active) | -15.9% [100 µM] (active) | -59.8% [100 µM] (active) | -23.1% [100 µM] (active) | -38.2% [100 µM] (active) | -16.3% [100 µM] (active) | -93.9% [100 µM] (active) | -59.4% [100 µM] (active) | -89.5% [100 µM] (active) | -69.5% [100 µM] (active) |
| CCC(Br)(CC)C(=O)c1ccc(OCC(=O)O)c(Cl)c1Cl | 114% | 114% | 107% | 107% | 88.8% | 100% | 81.6% | 96.9% | 124% | 116% | 103% | 110% | 92.7% | 104% | 106% | 108% | 97.7% | 87.4% | 96.9% | 111% |
| N=C(N)c1ccc(-c2ccc(-c3ccc(-c4cccs4)s3)s2)cc1F | 107% | 15.9% | 102% | 91.2% | 90.3% | 98.8% | 97.5% | 94.7% | 102% | 99.4% | 84.5% | 72.6% | 84.8% | 91.6% | 101% | 92.6% | 96.7% | 97.2% | 95.9% | 101% |
